# Results reported in the supplement of paper PMC9135407.
# “And” between values parts separate entries of the source, which are not always exact repeats. Identical values can stand only once. Counter-ions that a name gives are not always drawn. About 620 (11%) of roughly 5,800 compounds showed activity. Many of the other results were omitted from the sample, so actives are more common in it than they were. A number with no mark means an inactive call.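 The calls were made as follows: active = score above a cut-off or among the top three wells of a plate; in these data no inactive exceeds 0.85.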
# Test system: primary human hepatic stellate cells (donor 1)
# Assay: scaled lipid accumulation score (0 = DMSO-like, 1 = nortriptyline-like); higher = stronger HSC inactivation (lipid re-accumulation), active = hit call of the paper
# Settings: 48 h
# Method: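 Primary lipid accumulation screen in primary human hepatic stellate cell myofibroblasts (donor 1, passage 8) in 384-well plates. 100 nL of library compound was pin-transferred into 30 µL medium in duplicate, and cells were treated for 48 h. The 'Scaled' score combines distance from plate baseline, toxicity and reproducibility penalties, and is normalised to nortriptyline (positive) and DMSO (negative) controls on each plate. A hit is defined as scaled >0.85 or among the top 3 wells per plate.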
# [1] = library stock concentration: 10 mM
# [2] = library stock concentration: 8.6 mM
# [3] = library stock concentration: 1 mM
# [4] = library stock concentration: 80 uM
# [5] = library stock concentration: 400 uM
# [6] = library stock concentration: 2 mM
# [7] = library stock concentration: 3.33 mM
smiles,measurement,setting,value
Cc1c2ccncc2c(C)c2c1[nH]c1ccccc12 [Ellipticine],scaled lipid accumulation score,,0.623
same,scaled lipid accumulation score,[1],≤ -0.07
CCC(N)C(O)c1ccc(O)c(O)c1 (configuration not stated) [Ethylnorepinephrine hydrochloride],scaled lipid accumulation score,[2],≤ 0
same,scaled lipid accumulation score,[1],≤ -0.027
NCC(O)c1cc(O)c(O)cc1F (configuration not stated) [6-Fluoronorepinephrine hydrochloride],scaled lipid accumulation score,[1],≤ 0
CCCCC/C=C\C/C=C\C/C=C\C/C=C\CCCC(=O)Nc1ccc(O)cc1C,scaled lipid accumulation score,[3],0.064
CCCCCCCC/C=C\CCCCCCCC(=O)N[C@H](C)CO,scaled lipid accumulation score,[3],0.021
COc1cc(C(O)CN)ccc1O (configuration not stated),scaled lipid accumulation score,[1],≤ -0.055
C=C(C)[C@@H]1CCC(C)=C[C@H]1c1c(O)cc(O)cc1CCCCC,scaled lipid accumulation score,[3],≤ 0
CCCCC/C=C\C/C=C\C/C=C\C/C=C\CCCC(=O)N[C@@H](C)C(=O)O [N-Arachidonoyl-L-Alanine],scaled lipid accumulation score,[3],0.035
CCn1cnc2c(Nc3cccc(Cl)c3)nc(N[C@@H]3CCCC[C@@H]3N)nc21,scaled lipid accumulation score,[4],≤ -0.016
same,scaled lipid accumulation score,[5],≤ -0.016
same,scaled lipid accumulation score,[6],0.503
same,scaled lipid accumulation score,[1],0.364 and 0.356
CN1CCC[C@@H]1Cc1c[nH]c2ccc(Nc3ncccc3[N+](=O)[O-])cc12,scaled lipid accumulation score,[1],≤ 0
CC[C@]1(O)CC[C@H]2[C@@H]3CCC4=CCCC[C@@H]4[C@H]3CC[C@@]21C [Ethylestrenol],scaled lipid accumulation score,[1],≤ 0
CCN1C[C@]2(C)CC[C@H](O)[C@]34C1[C@@H](C[C@H]23)[C@@]1(O)C[C@H](OC)[C@H]2C[C@@H]4[C@@H]1[C@H]2O [Karakoline],scaled lipid accumulation score,,≤ 0
C=C(C)[C@H]1CN[C@H](C(=O)O)[C@H]1CC(=O)O [(-)-(.alpha.)-Kainic Acid (hydrate)],scaled lipid accumulation score,[3],≤ 0
C=C(C)[C@H]1CN[C@H](C(=O)O)[C@H]1CC(=O)O [Kainic acid],scaled lipid accumulation score,[1],≤ -0.055 and 0.031 and ≤ -0.009
CC[C@H]1CN2CCc3cc(OC)c(OC)cc3C2C[C@@H]1CC1NCCc2cc(OC)c(OC)cc21.Cl.Cl (some centres not stated) [Emetine],scaled lipid accumulation score,library stock concentration: 3.6 mM,1.37 (active)
CC[C@H]1CN2CCc3cc(OC)c(OC)cc3[C@@H]2C[C@@H]1C[C@H]1NCCc2cc(OC)c(OC)cc21.Cl.Cl [Emetine dihydrochloride],scaled lipid accumulation score,,0.98 (active)
COc1cc2c(cc1OC)C(C)NCC2 (configuration not stated),scaled lipid accumulation score,,0.537
COc1cc2c(cc1OC)C1CC(=O)C(CC(C)C)CN1CC2 (configuration not stated) [Tetrabenazine],scaled lipid accumulation score,[1],≤ 0 and ≤ -0.001
CC[C@H]1CN2CCc3cc(OC)c(OC)cc3[C@@H]2C[C@@H]1C[C@H]1NCCc2cc(OC)c(OC)cc21 [Emetine dihydrochloride hydrate],scaled lipid accumulation score,[1],0.835
CC[C@H]1CN2CCc3cc(OC)c(OC)cc3[C@@H]2C[C@@H]1C[C@H]1NCCc2cc(OC)c(OC)cc21 [Emetine],scaled lipid accumulation score,[1],0.627
CC(=O)[C@H]1CC[C@H]2[C@@H]3CC[C@H]4C[C@](C)(O)CC[C@]4(C)[C@H]3CC[C@]12C [Ganaxolone],scaled lipid accumulation score,[1],0.134 and ≤ -0.001
CCCCCCC(=O)O[C@H]1CC[C@H]2[C@@H]3C[C@@H](O)C4=CC(=O)CC[C@]4(C)[C@H]3CC[C@]12C [6.beta.-Testosterone Enanthate],scaled lipid accumulation score,[3],0.05
c1ccc(/N=N/c2ccccc2)cc1 [Azobenzene],scaled lipid accumulation score,[1],≤ 0
CC1=C2[C@H]3OC(=O)[C@@H](C)[C@@H]3CC[C@@]2(C)C=CC1=O [alpha-Santonin],scaled lipid accumulation score,,≤ 0
C[C@H]1CC[C@]2(NC1)O[C@H]1C[C@H]3[C@@H]4CC[C@H]5C[C@@H](O)CC[C@]5(C)[C@H]4CC[C@]3(C)[C@H]1[C@@H]2C [Tomatidine],scaled lipid accumulation score,,0.117
C[C@]12CC[C@H]3[C@@H](CC[C@]4(O)C[C@@H](O)CC[C@]34C=O)[C@@]1(O)CC[C@@H]2C1=CC(=O)OC1 [Strophanthidin],scaled lipid accumulation score,,0.887 (active)
C[C@]12CCC3C(CC[C@]4(O)C[C@@H](O)CC[C@]34C=O)[C@@]1(O)CCC2C1=CC(=O)OC1 (some centres not stated) [Strophanthidin],scaled lipid accumulation score,[1],1.12 (active)
C[C@H]1O[C@@H](O[C@H]2CC[C@]3(C=O)[C@H]4CC[C@]5(C)[C@@H](C6=CC(=O)OC6)CC[C@]5(O)[C@@H]4CC[C@]3(O)C2)C[C@H](O)[C@@H]1O [Helveticoside],scaled lipid accumulation score,,0.504
CCN1C[C@]2(COC(=O)c3ccccc3N3C(=O)C[C@H](C)C3=O)CC[C@H](OC)[C@@]34[C@@H]5C[C@H]6[C@H](OC)[C@@H]5[C@](O)(C[C@@H]6OC)[C@](O)([C@@H](OC)[C@H]23)[C@@H]14 [Methyllycaconitine citrate],scaled lipid accumulation score,[1],≤ -0.006
CCC1(c2ccc(N)cc2)CCC(=O)NC1=O (racemic) [Dl-aminoglutethimide],scaled lipid accumulation score,[2],0.005
NC(CP(=O)(O)O)C(=O)O (configuration not stated),scaled lipid accumulation score,[1],0.082
CCCCCCCCCCCCCCCCOCC(COP(=O)([O-])OCC[N+](C)(C)C)OC(C)=O (stereo not drawn) [Enantio-PAF C16],scaled lipid accumulation score,[3],0.064
O=C(Oc1ccc([N+](=O)[O-])cc1)N1CCC(C(O)(c2ccc3c(c2)OCO3)c2ccc3c(c2)OCO3)CC1,scaled lipid accumulation score,[7],≤ 0
same,scaled lipid accumulation score,[1],≤ -0.001
O=[N+]([O-])C=Cc1ccc2c(c1)OCO2,scaled lipid accumulation score,[7],1.44 (active)
same,scaled lipid accumulation score,[1],0.901 (active)
C=CCc1ccc2c(c1)OCO2 [Safrole],scaled lipid accumulation score,[1],0.109
O=[N+]([O-])/C=C/c1ccc2c(c1)OCO2,scaled lipid accumulation score,[1],0.967 (active)
O=[N+]([O-])/C=C/c1ccc2c(c1)OCO2 [Syk Inhibitor III],scaled lipid accumulation score,[7],0.609
c1cc2c(cc1[C@H]1OC[C@H]3[C@@H]1CO[C@@H]3c1ccc3c(c1)OCO3)OCO2 [Sesamin],scaled lipid accumulation score,[7],≤ 0
same,scaled lipid accumulation score,[1],≤ 0
C=C1C/C(=C/C)C(=O)O[C@@H]2CCN3CC=C(COC(=O)[C@]1(C)O)[C@H]23 [Seneciphylline],scaled lipid accumulation score,,≤ 0
CCCCC/C=C\C/C=C\C/C=C\C/C=C\CCCC(=O)NOCCO [oxy-Arachidonoyl Ethanolamide],scaled lipid accumulation score,[3],0.014
C[C@H](N)C(=O)N[C@@H](C)C(=O)N[C@@H](Cc1ccccc1)C(=O)CCl,scaled lipid accumulation score,library stock concentration: 14.7 mM,0.708
CC(=O)O[C@@]12C[C@@H](C)[C@@]3(O)[C@@H](C=C(CO)C[C@]4(O)C(=O)C(C)=C[C@@H]34)[C@@H]1C2(C)C [Prostratin],scaled lipid accumulation score,[3],0.583 (active)
CCCCCCCCCCCCCC(=O)O[C@@H]1[C@@H](C)[C@@]2(O)[C@@H](C=C(CO)C[C@]3(O)C(=O)C(C)=C[C@@H]23)[C@@H]2C(C)(C)[C@]12OC(C)=O [Phorbol 12-myristate 13-acetate] [listing 1 of 2 here],scaled lipid accumulation score,[1],≤ 0
CCCCCCCCCCCCCC(=O)O[C@@H]1[C@@H](C)[C@@]2(O)[C@@H](C=C(CO)C[C@]3(O)C(=O)C(C)=C[C@@H]23)[C@@H]2C(C)(C)[C@]12OC(C)=O [Phorbol 12-myristate 13-acetate] [listing 2 of 2 here],scaled lipid accumulation score,library stock concentration: 8.1 mM,0.934 (active)
CC(=O)O[C@@H]1CC[C@@]2(C)[C@@H](CC[C@@H]3[C@@H]2CC[C@]2(C)C(=O)CC[C@@H]32)C1 [Androsterone acetate],scaled lipid accumulation score,[1],≤ -0.027
C=CCN1CC[C@]23c4c5ccc(O)c4O[C@H]2/C(=N/N=C2\CC[C@@]4(O)[C@H]6Cc7ccc(O)c8c7[C@@]4(CCN6CC=C)[C@H]2O8)CC[C@@]3(O)[C@H]1C5 [Naloxonazine 2HCl],scaled lipid accumulation score,library stock concentration: 3.1 mM,0.144
N[C@@H]1C[C@H]1c1ccccc1.N[C@H]1C[C@@H]1c1ccccc1 [Tranylcypromine sulfate],scaled lipid accumulation score,[2],≤ 0
same,scaled lipid accumulation score,[1],≤ 0
N[C@@H]1C[C@H]1c1ccccc1.N[C@H]1C[C@@H]1c1ccccc1 [Tranylcypromine],scaled lipid accumulation score,[4],≤ 0
same,scaled lipid accumulation score,[5],≤ 0
same,scaled lipid accumulation score,[6],≤ 0
same,scaled lipid accumulation score,[1],≤ 0
same,scaled lipid accumulation score,library stock concentration: 15 mM,≤ -0.003
C=C(C)[C@@H]1CCC(C)=C[C@H]1C1=C(O)C(=O)C(CCCCC)=CC1=O,scaled lipid accumulation score,[3],0.055
CC1=C2C(=CO[C@H](C)[C@H]2C)C(O)=C(C(=O)O)C1=O [Citrinin],scaled lipid accumulation score,[1],≤ 0
Cn1c2cccc(=O)c-2nc2ccccc21 [Pyocyanin],scaled lipid accumulation score,[3],≤ 0
CC(=O)OC1CN2CCC1CC2 (configuration not stated),scaled lipid accumulation score,[1],0.001
CCCCC/C=C\C/C=C\C/C=C\C/C=C\CCCC(=O)NC1CC1 [Arachidonoyl Cyclopropylamide],scaled lipid accumulation score,[3],≤ 0
"CN(C(=O)Cc1ccc(Cl)c(Cl)c1)[C@H](CN1CCCC1)c1ccccc1.Cl [ICI-199,441 hydrochloride]",scaled lipid accumulation score,[1],1.58 (active)
"CN(C(=O)Cc1ccc(Cl)c(Cl)c1)C(CN1CCCC1)c1cccc(OCC(=O)O)c1 (configuration not stated) [ICI 204,448 hydrochloride]",scaled lipid accumulation score,[1],0.053
CN(C(=O)Cc1ccccc1)C(CN1CCCC1)c1ccccc1 (configuration not stated) [N-MPPP Hydrochloride],scaled lipid accumulation score,[1],0.172
CCCCCc1cc(O)c2c(c1)OC(C)(C)C1CCC(C(=O)O)=CC21 (configuration not stated) [Tetrahydrocannabinol-7-oic acid],scaled lipid accumulation score,[3],≤ -0.021
COc1cc(CNC(=O)CCCCCCC(C)C)c(I)cc1O,scaled lipid accumulation score,[3],≤ 0
COc1cc2c3cc1Oc1cc(ccc1O)C[C@@H]1c4c(cc(OC)c(O)c4Oc4cccc(c4)C[C@@H]3N(C)CC2)CC[N+]1(C)C [Tubocurarine chloride pentahydrate (+)],scaled lipid accumulation score,,0.039
